This is a sample that favours compounds with a hit; in the whole collection about 8.8% have one here.
KB-3-1 cytotox: qHTS assay for MDR1-selective chemotherapeutics: Primary screen using the parental adenocarcinoma cell KB-3-1. KB-3-1 viability, CellTiter-Glo ATP luminescence, 72 h. Potency, µM (series often up to 46.1 µM), actives largely listed as cytotoxic. 400,000 compounds, 1.4% hits. AID 1347075, 2019; also: nearly all actives have a fitted effect of over 60% in size
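Cells are dispensed, compounds pinned in, plates held at 37 °C for 72 h, then CellTiter-Glo is added and luminescence read after 10 minutes. Cell line: parental KB-3-1 in phenol-red-free DMEM, 10% FBS.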
IL-1B inflam inh: qHTS for Inhibitors of Inflammasome Signaling: IL-1-beta AlphaLISA Primary Screen; 360,000 compounds, 4.7% hits; activity change, % at 57.5 µM; THP-1 LPS/ATP IL-1B secretion, AlphaLISA, 16 h; hits give low values; in the data active = activity change below about -50%; inconclusive = mostly about -30% to -49%
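THP-1 cells pretreated 1 hr with compounds (up to 57.5 uM final), then stimulated with LPS (250 ng/mL final) plus ATP (1.25 mM final); secreted IL-1B measured by AlphaLISA after 16 hr, decreased signal indicating inhibition.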
HT1080 IDH1KD tx: qHTS for induction of synthetic lethality in tumor cells producing 2HG: qHTS for the HT-1080-IDH1KD cell line. HT-1080 IDH1 knockdown viability, ATP luminescence, 48 h. Potency, µM (highest dose often 46.1 µM), actives largely listed as cytotoxic. 360,000 compounds, 2% hits. AID 686971, 2013
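CellTiter-Glo luminescence after 48 h compound exposure at 37 degrees C of IDH1-knockdown HT-1080 cells in 5% FBS RPMI. %Activity scaled between DMSO wells and cell-free media wells, with curves fitted and assigned curve classes.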
KB-V1 cytotox: qHTS assay for MDR1-selective chemotherapeutics: Primary screen using the drug-selected MDR subline cells KB-V1. KB-V1 MDR cells viability, CellTiter-Glo, 72 h. 400,000 compounds, 3.4% hits. Potency, µM (series often up to 46.1 µM), most hits filed as cytotoxic. AID 1347076, 2019; also: nearly all actives have a fitted effect of over 60% in size
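Compound-treated KB-V1 multidrug-resistant cells, 72 h, 37 degrees C; viability by CellTiter-Glo. Fitted qHTS curves give the values.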
HT1080NT lethal: qHTS for induction of synthetic lethality in tumor cells producing 2HG: qHTS for the HT-1080-NT fibrosarcoma cell line; HT-1080-NT fibrosarcoma viability, CellTiter-Glo ATP luminescence, 48 h; Potency, µM (highest dose often 46.1 µM), hits mostly cytotoxic; 360,000 compounds, 1.6% hits;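 also: NT is the 2HG producing partner of a matched IDH1 knockdown line; nearly all actives have a fitted effect of over 55% in size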
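Viability by CellTiter-Glo luminescence after 48 h compound exposure at 37C of HT-1080-NT cells (750/well, RPMI, 5% FBS). % activity scaled between DMSO wells and medium-only wells, then curve-fitted and categorized by curve class.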
Large screens that a line does not name were inactive. Unless noted, calls follow the shape of the dose curve; as a rule, active = well fitted curve in the direction sought with a large enough effect; inconclusive = small, poorly fitted or top-dose-only effect, or another doubt; inactive = no such curve, though single readings can be large; an effect the other way counts as inactive or inconclusive.

CCOCCCNC(=S)NC1CC2CCC(C1)N2Cc1ccccc1 (stereo unspecified)	none
O=C(Nc1nc2ccc(F)cc2s1)c1cccc(S(=O)(=O)N2CCc3ccccc32)c1	KB-3-1 cytotox inconclusive, KB-V1 cytotox 2.9µM
COc1ccc(NC(=O)CSC(C)c2nc3ccccc3c(=O)[nH]2)cc1 (stereo unspecified)	none (no result: KB-3-1 cytotox, KB-V1 cytotox)
Cc1ccccc1-c1cccc([C@@H]2C[C@H]3C(CN2)CON3C)c1 (stereo partly specified)	none
COc1ccccc1N1CCN(S(=O)(=O)CCNC(=O)c2ccco2)CC1	none
O=C(COc1ccccc1)N1CCN=C1SCc1ccc(F)cc1	IL-1B inflam inh -97
CCCCNc1nc2ccccc2n1CC(=O)N1CCc2ccccc2C1	HT1080 IDH1KD tx inconclusive, KB-V1 cytotox 10µM
COCCNC(=O)C(c1ccc(F)cc1)N(Cc1cccs1)C(=O)CCC(=O)Nc1ccccn1 (stereo unspecified)	none
COC(=O)c1cccc(NC(=S)Nc2ccc(Cl)c(Cl)c2)c1	IL-1B inflam inh -65, HT1080 IDH1KD tx inconclusive
Cc1ccc2cc(C3CC(c4ccco4)=NN3S(=O)(=O)c3ccccc3)c(Cl)nc2c1 (stereo unspecified)	KB-3-1 cytotox inconclusive
Cc1cc(C)cc(-n2c(SCC(=O)N3CCCC3)nc3c([nH]c4ccccc43)c2=O)c1	KB-3-1 cytotox inconclusive (no result: IL-1B inflam inh, HT1080 IDH1KD tx, HT1080NT lethal)
O=C(/C=C/c1ccco1)NC(=S)Nc1cccc(-c2nc3ccccc3s2)c1	KB-3-1 cytotox 8.2µM, HT1080 IDH1KD tx 21µM, KB-V1 cytotox 6.5µM, HT1080NT lethal 23µM
COc1ccc(CN(CC(=O)NC2CCCC2)C(=O)c2ccc(-c3ccccc3)[nH]2)cc1	KB-3-1 cytotox inconclusive, IL-1B inflam inh -67.9, KB-V1 cytotox inconclusive, HT1080NT lethal inconclusive
C#Cc1ccccc1OCCCN1CCC(C(O)(c2ccccc2)c2ccccc2)CC1	KB-3-1 cytotox inconclusive, HT1080 IDH1KD tx 16µM, KB-V1 cytotox inconclusive, HT1080NT lethal 16µM
COc1ccc(NS(=O)(=O)c2ccc(N3CCOCC3)c(NC(=O)c3ccccc3Cl)c2)cc1	KB-3-1 cytotox 16µM, KB-V1 cytotox 10µM
CC(C)c1c(O)ccc2c1CC[C@H]1C(C)(C)CCC[C@]21C	IL-1B inflam inh inconclusive, HT1080 IDH1KD tx inconclusive, KB-V1 cytotox inconclusive, HT1080NT lethal inconclusive
FC(F)Sc1ccc(NC(=S)NC2CCCCC2)cc1	IL-1B inflam inh inconclusive, HT1080 IDH1KD tx inconclusive, HT1080NT lethal inconclusive
O=C(Cn1c(=O)n(-c2ccccc2)c(=O)c2ccc(C(=O)NCc3ccc4c(c3)OCO4)cc21)Nc1ccc(Br)cc1F	none (no result: IL-1B inflam inh, HT1080 IDH1KD tx, HT1080NT lethal)
COc1ccc(CCNC(=O)COC(=O)c2cc(OC)c(OC)cc2OC)cc1OC	KB-V1 cytotox inconclusive
Cc1cccc(NC(=O)CN2CCc3cc4c(cc3C2C)OCCCO4)c1 (stereo unspecified)	IL-1B inflam inh -54
COc1ccc(OC)c(Nc2ncnc3c2cnn3-c2cccc(C)c2)c1	KB-3-1 cytotox inconclusive, HT1080 IDH1KD tx 7.08µM, KB-V1 cytotox inconclusive, HT1080NT lethal 7.08µM
Cc1ccc2c(c1)c(=O)c(S(=O)(=O)c1ccc(C)c(C)c1)cn2CC(=O)Nc1ccccc1	none (no result: IL-1B inflam inh, HT1080 IDH1KD tx, HT1080NT lethal)
COc1ccc(C(=O)OCCc2ccc(O)cc2)cc1	none
CCCCCn1c(CN2CCN(CCO)CC2)nc2c1c(=O)n(C)c(=O)n2C	none
O=C1NC[C@@H](Cc2cccc3ccccc23)N(CCc2cc(C(F)(F)F)cc(C(F)(F)F)c2)C1=O	IL-1B inflam inh -51
CCC1=[N+](CC(=O)c2ccc(C)cc2)CCn2c(C)ccc21	KB-3-1 cytotox 18µM, HT1080 IDH1KD tx inconclusive
CC1(C(=O)Nc2ccc3c(c2)OCCO3)CCN1Cc1ccc2ccccc2c1 (stereo unspecified)	KB-3-1 cytotox inconclusive, HT1080 IDH1KD tx inconclusive, KB-V1 cytotox 20.6µM, HT1080NT lethal inconclusive
CC(C)OC(=O)CSc1nnc2c(n1)[nH]c1ccc(F)cc12	none
CCC(c1nnnn1CCc1ccccc1)N(Cc1ccco1)Cc1cc2cc(C)cc(C)c2[nH]c1=O (stereo unspecified)	IL-1B inflam inh -53
COc1ccccc1Cc1c(-c2ccc(OC)c(OC)c2)nc2c3ccccc3ccn12	HT1080 IDH1KD tx inconclusive, KB-V1 cytotox inconclusive, HT1080NT lethal inconclusive
CCc1nc(SCC(=O)N2c3ccccc3Sc3ccccc32)c2ccccc2n1	IL-1B inflam inh inconclusive, KB-V1 cytotox 8.2µM

Screening results from PubChem.
